Reference: the supplement of paper PMC12494721
Counter-ions that a name gives are not always drawn.

Assays:
Conditions in all cases: 20 µM; incubation time: 27 h, anaerobic, 37 °C;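 for the amine columns active = adjusted P below 0.05 in both replicates with a change the same way and a mean fold change under 0.8 or over 1.25; inactive = the rest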
[1] = tested on: Clostridium sporogenes DSM 1664; experiment: growth (OD595) fold change vs plate DMSO controls (fold change (ratio)); higher = more growth
Summary of the method: (§1)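 Each value is the mean of 2 biological replicates, and fold changes above 1.5 were set to NA. The underlying readings were taken at 595 nm from shaken anaerobic mGAM cultures in 96-well plates after 27 h at 37 °C. They were blank-subtracted, corrected for compound background using 20 µM compound solutions in water, and converted to OD with a calibration factor of 5. Growth is the fold change relative to the median of the plate DMSO controls.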

[2] = tested on: Escherichia coli IAI1; experiment: as above
Summary of the method: as §1

[3] = tested on: Klebsiella aerogenes DSM 30053; experiment: as above
Summary of the method: as §1

[4] = tested on: Ruminococcus gnavus DSM 108212; experiment: as above
Summary of the method: as §1

[5] = tested on: Klebsiella aerogenes DSM 30053; experiment: fold change of Histamine concentration vs plate DMSO controls (fold change (ratio)); higher = more amine produced, active = hit call of the paper (significant change in both replicates, either direction)
Summary of the method: (§2)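 Amine values are fold changes relative to DMSO-only wells on the same plate. They derive from 27 h, 37 °C anaerobic mGAM cultures of four gut bacterial strains in 80 µL wells, dosed at 20 µM final, or 50 µM final for sweeteners. Extraction of the whole culture, LC–triple-quadrupole MS in dynamic MRM mode, external calibration curves and within-batch drift correction were used, with 2 biological replicates averaged.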

[6] = tested on: Clostridium sporogenes DSM 1664; experiment: fold change of Tryptamine concentration vs plate DMSO controls (fold change (ratio)); higher = more amine produced, active = hit call of the paper (significant change in both replicates, either direction)
Summary of the method: as §2

[7] = tested on: Ruminococcus gnavus DSM 108212; experiment: as above
Summary of the method: as §2

[8] = tested on: Escherichia coli IAI1; experiment: fold change of Putrescine concentration vs plate DMSO controls (fold change (ratio)); higher = more amine produced, active = hit call of the paper (significant change in both replicates, either direction)
Summary of the method: as §2

[9] = tested on: Klebsiella aerogenes DSM 30053; experiment: as above
Summary of the method: as §2

[10] = tested on: Escherichia coli IAI1; experiment: fold change of Cadaverine concentration vs plate DMSO controls (fold change (ratio)); higher = more amine produced, active = hit call of the paper (significant change in both replicates, either direction)
Summary of the method: as §2

[11] = tested on: Klebsiella aerogenes DSM 30053; experiment: as above
Summary of the method: as §2

[12] = tested on: Ruminococcus gnavus DSM 108212; experiment: fold change of 2-Phenylethylamine concentration vs plate DMSO controls (fold change (ratio)); higher = more amine produced, active = hit call of the paper (significant change in both replicates, either direction)
Summary of the method: as §2

Compound | growth [1] | growth [2] | growth [3] | growth [4] | fold change of Histamine concentration [5] | fold change of Tryptamine concentration [6] | fold change of Tryptamine concentration [7] | fold change of Putrescine concentration [8] | fold change of Putrescine concentration [9] | fold change of Cadaverine concentration [10] | fold change of Cadaverine concentration [11] | fold change of 2-Phenylethylamine concentration [12]
CCNc1nc(Cl)nc(NC(C)C)n1 | 1.02 | 1.02 | 1 | 1.06 | 1.03 (inactive) | 0.98 (inactive) | 1.06 (inactive) | 0.961 (inactive) | 0.971 (inactive) | 0.849 (inactive) | 1 (inactive) | 1.1 (inactive)
CN1C(=O)COc2c(C(=O)NC3CN4CCC3CC4)cc(Cl)cc21 (centres undefined) [Azasetron hydrochloride] | 0.734 | 0.55 | 0.585 | 0.0388 | 1.03 (inactive) | 0.992 (inactive) | 1.02 (inactive) | 0.507 (inactive) | 0.996 (inactive) | 0.512 (inactive) | 0.982 (inactive) | 0.986 (inactive)
CCOC(=O)CC(SP(=S)(OC)OC)C(=O)OCC (centres undefined) | 0.873 | 1.03 | 1.01 | 0.941 | 0.998 (inactive) | 1.06 (inactive) | 1.02 (inactive) | 1.01 (inactive) | 0.994 (inactive) | 0.997 (inactive) | 0.993 (inactive) | 1 (inactive)
COC(=O)N(C(=O)N1CO[C@@]2(C(=O)OC)Cc3cc(Cl)ccc3C2=N1)c1ccc(OC(F)(F)F)cc1 | 1.15 | 0.998 | 0.992 | 0.903 | 0.975 (inactive) | 1.03 (inactive) | 1.03 (inactive) | 0.945 (inactive) | 0.915 (inactive) | 0.907 (inactive) | 1.03 (inactive) | 0.986 (inactive)
CN1COCN(Cc2cnc(Cl)s2)/C1=N\[N+](=O)[O-] | 0.973 | 1.02 | 1 | 0.969 | 1.01 (inactive) | 0.906 (inactive) | 0.912 (inactive) | 1.03 (inactive) | 1.01 (inactive) | 1.03 (inactive) | 0.993 (inactive) | 0.88 (inactive)
CCNC(=O)NC(=O)/C(C#N)=N/OC | 1.09 | 1.08 | 1 | 1.05 | 0.937 (inactive) | 0.956 (inactive) | 1 (inactive) | 1.05 (inactive) | 1.02 (inactive) | 1.06 (inactive) | 1.02 (inactive) | 1.02 (inactive)
O=NN(CCO)CCO [DMNA (N-nitrosodiethanolamine)] | 0.95 | 1.15 | 1 | 1.09 | 0.975 (inactive) | 0.994 (inactive) | 1.05 (inactive) | 1.03 (inactive) | 0.957 (inactive) | 0.978 (inactive) | 1.03 (inactive) | 1.08 (inactive)
CN1[C@@H]2C[C@@H](OC(=O)[C@H](CO)c3ccccc3)C[C@H]1[C@@H]1O[C@@H]12 [Scopolamine hydrochloride] | 1.07 | 1.01 | 1.03 | 1.08 | 0.953 (inactive) | 1.2 (inactive) | 1.08 (inactive) | 1.17 (inactive) | 0.965 (inactive) | 0.948 (inactive) | 1.02 (inactive) | 1.12 (inactive)
NC(=O)CN1CCCC1=O [Piracetam] | 1.08 | 0.995 | 0.984 | 1.11 | 1.04 (inactive) | 1.01 (inactive) | 1.02 (inactive) | 1.04 (inactive) | 1.01 (inactive) | 0.997 (inactive) | 0.985 (inactive) | 1.01 (inactive)
CN(C)[C@@H]1C(=O)C(C(N)=O)=C(O)[C@@]2(O)C(=O)C3=C(O)c4c(O)cccc4[C@@](C)(O)[C@H]3[C@H](O)[C@@H]12 [Oxytetracycline dihydrate] | 0.0153 | 0.133 | 0.113 | 0.955 | 0.0509 (active) | 0.0182 (active) | 0.898 (inactive) | 0.279 (active) | 0.46 (active) | 0.113 (active) | 0.413 (active) | 0.92 (inactive)
CC(C)N1C(=O)N(c2ccccc2)CS/C1=N\C(C)(C)C | 1.04 | 1.03 | 1.03 | 0.99 | 0.967 (inactive) | 1.03 (inactive) | 1.03 (inactive) | 1.02 (inactive) | 1.03 (inactive) | 1.06 (inactive) | 1.01 (inactive) | 0.961 (inactive)
CC(C)[N+](C)(CCC(C(N)=O)(c1ccccc1)c1ccccc1)C(C)C [Isopropamide iodide] | 1.04 | 1.09 | 0.982 | 1.39 | 1.01 (inactive) | 0.99 (inactive) | 0.909 (inactive) | 1.24 (inactive) | 1.01 (inactive) | 0.936 (inactive) | 0.997 (inactive) | 0.834 (inactive)
Oc1ccc(C(c2ccc(O)cc2)(C(F)(F)F)C(F)(F)F)cc1 [Bisphenol AF] | 1.04 | 1.07 | 0.956 | 0.983 | 1.08 (inactive) | 0.718 (inactive) | 0.717 (active) | 1.01 (inactive) | 0.989 (inactive) | 1.03 (inactive) | 0.99 (inactive) | 0.723 (inactive)
CCOCN(C(=O)CCl)c1c(C)cccc1CC | 0.867 | 1.01 | 0.997 | 1.08 | 1.01 (inactive) | 1.06 (inactive) | 1.01 (inactive) | 0.901 (inactive) | 0.941 (inactive) | 0.88 (inactive) | 1 (inactive) | 1.02 (inactive)
COc1cc([C@@H]2c3cc4c(cc3[C@H](O)[C@H]3COC(=O)[C@H]23)OCO4)cc(OC)c1OC [Podophyllotoxin] | 1.13 | 1.18 | 1.14 | 0.888 | 0.958 (inactive) | 1.01 (inactive) | 1.03 (inactive) | 1.06 (inactive) | 1.02 (inactive) | 0.931 (inactive) | 1.02 (inactive) | 1.02 (inactive)
C[N+](C)(C)CCCl | 1.05 | 0.994 | 0.986 | 0.97 | 1.01 (inactive) | 1.03 (inactive) | 1.06 (inactive) | 0.949 (inactive) | 0.82 (inactive) | 0.863 (inactive) | 1.08 (inactive) | 1.06 (inactive)
COc1ncc(F)c2nc(S(=O)(=O)Nc3c(F)cccc3F)nn12 | 1.08 | 0.984 | 1.08 | 1.15 | 0.874 (inactive) | 1.04 (inactive) | 0.984 (inactive) | 1.01 (inactive) | 0.997 (inactive) | 0.998 (inactive) | 1.03 (inactive) | 0.993 (inactive)
COCC(C)N(C(=O)CCl)c1c(C)csc1C (centres undefined) | 1.06 | 1.02 | 1.03 | 0.986 | 0.989 (inactive) | 1.02 (inactive) | 0.991 (inactive) | 1.01 (inactive) | 1.01 (inactive) | 0.953 (inactive) | 1.04 (inactive) | 0.941 (inactive)
C[C@]12CC[C@H](O)C[C@H]1CC[C@@H]1[C@@H]2CC[C@]2(C)[C@@H](C3=CC(=O)OC3)CC[C@]12O [Digitoxigenin] | 1.02 | 1.02 | 0.986 | 1 | 1.06 (inactive) | 1.05 (inactive) | 1.02 (inactive) | 1.03 (inactive) | 1.01 (inactive) | 1.01 (inactive) | 0.989 (inactive) | 1.03 (inactive)
CC(N)C(O)c1ccccc1 (centres undefined) [Phenylpropanolamine hydrochloride] | 0.914 | 1.04 | 0.98 | 1.21 | 1.1 (inactive) | 1.22 (inactive) | 1.07 (inactive) | 1.06 (inactive) | 1.03 (inactive) | 1.05 (inactive) | 0.982 (inactive) | 1.08 (inactive)
CCC1(CC)C(=O)C=CNC1=O [Pyrithyldione] | 0.889 | 0.977 | 1.04 | 0.877 | 1.03 (inactive) | 0.966 (inactive) | 1.02 (inactive) | 1.01 (inactive) | 1.03 (inactive) | 1 (inactive) | 1.02 (inactive) | 0.996 (inactive)
C[C@@H]1C[C@@H]([C@H](O)CC2CC(=O)NC(=O)C2)C(=O)[C@@H](C)C1 [Cycloheximide] | 1.17 | 0.978 | 0.995 | 1.25 | 1.08 (inactive) | 0.956 (inactive) | 1.01 (inactive) | 1.06 (inactive) | 1.03 (inactive) | 1.01 (inactive) | 0.998 (inactive) | 0.95 (inactive)
